Sampled rows, rich in hits. Any-hit rate of the full collection: about 2.7%.
12-LOX inh: ALOX12 (human) lipoxygenase inhibition; purified 12hLO, xylenol orange hydroperoxide absorbance; Potency, µM (titrated, usually from 108 µM), inactives show top-dose activity change, negative = inhibition, usual class: inhibitors; hit rate 1.1% among 580,000; AID 1671190; also: potency is read from the fitted curve at half-maximal effect; % is scaled to controls: 0 for no effect and ±100 for the full control effect
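Purified human 12hLO (150 nM final) in 25 mM Hepes, 0.01% Triton X-100, pH 7.0 was preincubated 15 min at room temperature with compound. Then 40 uM arachidonic acid was added, 30 min. Hydroperoxide was read by Fe-XO absorbance ratio 573/405 nm.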
A549 viability: kills or reduces viability of A549 cells in Nrf2 counter-screen; A549 ARE-Fluc cells, CellTiter-Fluor viability, 18-24 h; Potency, µM (top dose mostly 46 µM), inactives show top-dose activity change, negative = cytotoxicity, hits mostly inhibitors; hit rate 0.16% among 390,000; also: potency is read from the fitted curve at half-maximal effect; % is scaled to controls: 0 for no effect and ±100 for the full control effect
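Cytotoxicity counterscreen: CellTiter-Fluor fluorescence was measured in A549 ARE_Fluc cells after 18-24 h of compound exposure in a concentration series. The subsequent BugLite luminescent read reports ARE-luciferase activity.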
IDH1 R132H inh: human IDH1 R132H inhibition; O75874; IDH1-R132H enzyme, NADPH consumption, diaphorase/resazurin fluorescence; Potency, µM (highest dose often 76.6 µM), for inactives: at the highest dose activity change, negative = inhibition, hits mostly inhibitors; hit rate 0.093% among 390,000; AID 602179; also: potency is read from the fitted curve at half-maximal effect; % is scaled to controls: 0 for no effect and ±100 for the full control effect; nearly all actives have a fitted effect of over 65% in size
Target sequence (O75874 whole entry R132H, stated change not applied): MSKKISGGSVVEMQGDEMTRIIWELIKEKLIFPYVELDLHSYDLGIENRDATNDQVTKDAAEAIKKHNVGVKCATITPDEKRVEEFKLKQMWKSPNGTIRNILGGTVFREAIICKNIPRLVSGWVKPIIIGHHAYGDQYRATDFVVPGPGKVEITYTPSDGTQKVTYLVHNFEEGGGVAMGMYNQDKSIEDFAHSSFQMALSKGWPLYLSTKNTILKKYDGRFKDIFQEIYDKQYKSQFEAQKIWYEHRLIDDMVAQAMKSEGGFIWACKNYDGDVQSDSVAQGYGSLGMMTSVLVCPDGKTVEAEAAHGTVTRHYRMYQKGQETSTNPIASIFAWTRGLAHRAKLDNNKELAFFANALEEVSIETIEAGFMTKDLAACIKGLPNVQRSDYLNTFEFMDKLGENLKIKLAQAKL
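IDH1-R132H (0.5 ug/mL dispensed) in pH 7.5 Tris buffer was preincubated 30 min with compound, then given a substrate mix of 0.016 mM NADPH and 2 mM alpha-KG for 80 min at room temperature; remaining NADPH was read by diaphorase/resazurin fluorescence.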
Nrf2 ARE act: activators of Nrf2 (ARE) signaling. AREc32 ARE-luciferase reporter (MCF7-derived line), luminescence, 24 h. Potency, µM (top dose mostly 46.1 µM), inactives show at the highest dose activation, actives largely listed as activators. hit rate 0.31% among 410,000. AID 624171; also: potency is read from the fitted curve at half-maximal effect; % of control where 0% means no effect; nearly all actives have a fitted effect of over 65% in size
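Luciferase luminescence (Steady-Glo, 30 min at room temperature) served as the read-out of ARE activation in AREc32 cells treated with compounds for 24 hr at 37 deg C.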
Nrf2 block: blocks Nrf2 signaling | A549 ARE-Fluc reporter, luciferase luminescence, 18-24 h | Potency, µM (titrated, usually from 46 µM), for inactives: at the top dose activity change, negative = inhibition, hits mostly inhibitors | AID 504444 | hit rate 2.1% among 360,000; also: potency is read from the fitted curve at half-maximal effect; % is scaled to controls: 0 for no effect and ±100 for the full control effect; nearly all actives have a fitted effect of over 60% in size
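Cells were seeded and rested 2 h, then exposed to compounds for 18-24 h. CellTiter-Fluor was read first as a viability measure. BugLite was added 15 min before the final luminescent read of ARE-luciferase activity in A549 cells.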
LDHA block: inhibitors of human lactate dehydrogenase A. hit rate 0.15% among 480,000. activity change, % (values are at about 110 or 230 µM). AID 1347041. purified LDHA, NADH/diaphorase-resazurin fluorescence; active compounds read low. P00338; in the data active = activity change below about -30%; inconclusive = mostly about -25% to -30%;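 also: plate controls were DMSO wells for no effect and wells without enzyme for full effect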
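Resorufin fluorescence (ex540/em590), read at 0 and 20 min after diaphorase/resazurin addition, reports the NADH left after a 5 min room-temperature reaction of 2 nM human LDH5 with 0.06 mM NADH and 0.2 mM pyruvate.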
IDH1 autofl: counter-screen for mutant IDH1 inhibitors: fluorescence interference; inhibition of signal, % at 51.2 µM; AID 623980; Resorufin detection reagent fluorescence interference, cell-free; 750 tested, under 10 active; shares compounds with IDH1 R132H inh;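 also: 0% = wells with normal resorufin and full inhibition = wells lacking resorufin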
IDH1 WT: selectivity of mutant IDH1 inhibitors: human wild-type IDH1; Potency, µM (doses to about 115 µM), for the others: at the highest dose activity change, negative = inhibition, usual class: inhibitors; shares compounds with IDH1 R132H inh; WT IDH1 enzyme, NADPH diaphorase/resazurin fluorescence; hit rate 9% among 750; AID 623995;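 also: potency is read from the fitted curve at half-maximal effect; 0% = full WT IDH1 enzyme control and full inhibition = no enzyme wells; nearly all actives have a fitted effect of over 55% in size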
Target sequence (O75874 whole entry, looked up): as the sequence (O75874 whole entry R132H, stated change not applied) above, with H132R counted along it
mIDH1 confirm: mutant IDH1 (human) inhibition, confirmed; IDH1 R132H enzyme, NADPH diaphorase/resazurin fluorescence; hit rate 83% among 750; Potency, µM (titrated, usually from 76.6 µM), inactives show at the top dose activity change, negative = inhibition, hits mostly inhibitors; shares compounds with IDH1 R132H inh; also: potency is read from the fitted curve at half-maximal effect; nearly all actives have a fitted effect of over 50% in size
* hit, by the source's call; ? = inconclusive; . = no result given; [ ] = another dose, or the depositor's remark. Unless noted, calls follow the shape of the dose curve; as a rule, active = well fitted curve in the direction sought with a large enough effect; inconclusive = small, poorly fitted or top-dose-only effect, or another doubt; inactive = no such curve, though single readings can be large; an effect the other way counts as inactive or inconclusive.

SMILES	12-LOX inh	A549 viability	IDH1 R132H inh	Nrf2 ARE act	Nrf2 block	LDHA block	IDH1 autofl	IDH1 WT	mIDH1 confirm
Cc1cc(N2CCN(C)CC2)nc2ccc(NC(=O)c3ccc(Br)o3)cc12	50.7%	-9.1%	1.8%	3.9%	20.1%	-0.4	.	.	.
Cc1ccc(-n2c(O)c(C=Nc3ccccc3-c3n[nH]c(=S)[nH]c3=O)c3ccccc3c2=O)c(C)c1	15.8µM*	?	?	0.0%[9.22 µM]	?	-1.1	-4.6	79.4µM*	35.5µM*
Cc1ccc(CSC2=Nc3ccccc3C3=NC(CCC(=O)NCCc4ccccc4)C(=O)N23)cc1 (centres undefined)	-1.1%	2.7%	?	8.4%	.	-3.9	0.9	4.4%	-9.2%
O=C1c2[nH]nc(-c3ccccc3O)c2C(c2cccc(OCc3ccccc3)c2)N1CCCO (centres undefined)	6.6%	-3.8%	44.7µM*	-0.7%	10.1%	-19.1	-11.4	?	39.8µM*
COc1cc(C2c3c(-c4ccccc4O)n[nH]c3C(=O)N2CCO)ccc1OCc1ccccc1 (centres undefined)	3.4%	-6.0%	?	0.3%	0.4%	-4.7	0.7	-5.3%	28.2µM*
CC(C)c1ccc(C(C)NC(=O)/C=C/c2ccccc2F)cc1 (centres undefined)	-28.7%	.	.	.	.	2.5	.	.	.
CCN(CC)CCCNC(=O)c1cc(Nc2ccc(OC)cc2)nc2ccccc12	25.8%	-0.8%	-3.5%	-0.5%	-10.4%	-2.8	.	.	.
Cc1ccc(-n2c(=S)sc3c(=O)n(-c4ccc(F)cc4)c(SCC(=O)O)nc32)cc1C	0.0%	1.6%	?	-1.2%	-3.9%	-10.0	-22.1	0.1%	12.6µM*
O=C(Cc1scnc1-c1cccs1)NCc1ccccc1F	?	.	.	.	.	-15.9	.	.	.
COc1cccc(-c2coc3c(C)c4oc(=O)c(CCC(=O)O)c(C)c4cc23)c1	-17.5%	-6.8%	26.1µM*	3.4%	?	-6.2	11.5	35.5µM*	25.1µM*
COC(=O)c1ccc(C(=O)NC(=S)Nc2nc3c(s2)CCCC3)cc1	-8.4%	13.8%	2.2%	8.6%	21.7%	-0.2	.	.	.
COc1ccc(NC(=O)c2ccc(CNS(=O)(=O)c3ccc4c(c3)C(C)(C)C(=O)N4C)cc2)cc1	-19.0%	-0.9%	0.0%	2.4%	-10.0%	0.0	.	.	.
O=C(NC(Nc1nc2ccc([N+](=O)[O-])cc2s1)(C(F)(F)F)C(F)(F)F)c1ccccc1Cl	-26.6%	5.8µM*	?	-0.4%	1.84µM*	-3.8	9.1	-4.9%	22.4µM*
Cc1cc(N(CCO)CCO)ccc1C(c1ccc(N(CCO)CCO)cc1C)c1ccccc1Cl	?	-11.5%	26.1µM*	9.9%	-15.0%	7.1	7.1	?	7.08µM*
c1cc(-c2sc(-c3ccncc3)c(-c3ccncc3)c2-c2ccncc2)ccn1	?	-6.7%	?	0.0%	?	14.4	0.2	?	28.2µM*
COCc1cnc2c(c1SCc1ccc(C)cc1)c(=O)n(C)c(=O)n2C	?	.	.	.	.	-1.5	.	.	.
CCOc1ccc2ncc(S(=O)(=O)c3ccccc3)c(N3CCCCCC3)c2c1	?	.	.	.	.	65.1	.	.	.
Cc1ccc(S(=O)(=O)c2nnn3c2nc(NC(C)c2ccccc2)c2sccc23)cc1 (centres undefined)	-27.7%	-0.2%	?	0.6%	?	5.3	-9.0	2.2%	14.1µM*
CCN(Cc1ccccc1)C(=O)c1cccc(S(=O)(=O)N2CCN(c3ccccc3)CC2)c1	4.6%	-3.2%	0.2%	0.0%	?	0.8	.	.	.
COc1cccc(Cn2c(=O)n(-c3cccc(Cl)c3C)c(=O)c3c4c(sc32)CN(C(C)=O)CC4)c1	?	-15.1%	35.5µM*	0.5%	.	-0.9	0.7	20µM*	25.1µM*
CC(=O)Nc1ccc(C(=O)Nc2cccc(S(=O)(=O)N(C)c3ccccc3)c2)cc1	25.1%	1.1%	9.1%	-1.6%	?	-7.2	.	.	.
CCOC(=O)c1cnc(Nc2ccccc2OCC)c2ccccc12	?	.	.	.	.	17.7	.	.	.
O=C(Cc1cccs1)N=Nc1c(O)[nH]c2ccccc12	9.4%	-4.7%	-9.0%	0.6%	3.2%	-0.6	.	.	.
COC(=O)c1cc(C(C)C)sc1NC(=O)Cc1c(Cl)cccc1Cl	-28.0%	.	.	.	.	8.9	.	.	.
Cc1nn(-c2ccccc2)c(Cl)c1CN(C(=O)CCl)c1ccc(Cl)cc1	?	-4.7%	52.1µM*	-2.9%	-8.3%	-3.3	-2.1	-2.0%	28.2µM*
SMILES	12-LOX inh	A549 viability	IDH1 R132H inh	Nrf2 ARE act	Nrf2 block	LDHA block	IDH1 autofl	IDH1 WT	mIDH1 confirm
O=C1C(F)=CC(COC(c2ccccc2)(c2ccccc2)c2ccccc2)OC1n1cc(F)c(=O)[nH]c1=O (centres undefined)	8.91µM*	-16.0%	26.1µM*	16.7%	?	-2.7	-2.9	50.1µM*	11.2µM*
O=c1[nH]c(/C=C/c2cccc([N+](=O)[O-])c2)c([N+](=O)[O-])c(=O)[nH]1	-4.7%	-3.7%	44.7µM*	1.7%	-0.8%	-14.3	3.9	-16.1%	31.6µM*
CC(=O)C1=C(c2ccc(Cl)c(Cl)c2)N(C(C)=O)n2c(C)nnc2S1	-14.4%	6.6%	44.7µM*	11.5%	.	-7.5	-0.1	314.2%	39.8µM*
O=C(COC(=O)C1(c2ccc(F)cc2)CCCC1)Nc1ccc([N+](=O)[O-])cc1C(F)(F)F	10.4%	.	.	.	.	2.7	.	.	.
COc1cccc(CNC(=O)CSc2nc(-c3ccccc3C)nc3cc(=O)[nH]n23)c1	?	.	.	.	.	-6.3	.	.	.
Cc1cc(C(=O)NCCc2ccccc2)c2ccccc2n1	-11.3%	.	.	.	.	-1.6	.	.	.
COc1ccc(N=C2S/C(=C\c3ccc(OC(C)C(=O)O)c(OC)c3)C(=O)N2CCc2c[nH]c3ccccc23)cc1 (centres undefined)	?	-13.9%	?	0.3%[9.22 µM]	21.0%	-1.5	-2.2	?	28.2µM*
O=C(O)c1ccccc1NS(=O)(=O)c1ccc(N/N=C/c2cccc(O)c2O)c([N+](=O)[O-])c1	39.8µM*	-22.5%	41.4µM*	0.7%	5.4%	22.2	8.0	?	14.1µM*
COC(=O)c1sc(=S)n(-c2cc(C)cc(C)c2)c1N	?	.	.	.	.	-4.2	.	.	.

Bioassay records as filed in PubChem BioAssay.
